mut p53 react: mutant p53 pathway reactivation; AID 624151; activation, % at 9.98 µM; SW480 PUMA-promoter luciferase; actives 1.5% (n = 28,000); in the data active means activation above about 52%
c-Myc SMM: binders of human c-Myc. small molecule microarray, His-c-Myc binding, anti-His fluorescence. calls only. actives 1.5% (n = 17,000);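 active means spot fluorescence over background with P-value below 7% in all four replicate spots, showing protein binding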;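 further: score is binary with 100 for all four spots passing and 0 otherwise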
NFkB SMM: binders of human NF-kappa-B p105; actives 1.3% (n = 17,000); calls only; Small molecule microarray, anti-His fluorescence binding; AID 624139;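 active means spot fluorescence over background significantly raised, with a chance value under 7% in all four replicate spots of the compound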;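 further: probe protein is his-tagged human p50 processed subunit at 1 µg/ml; raw spot fluorescence signals with no normalization applied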
STAT3 SMM: STAT3 (human) binding; P40763; Small molecule microarray, His-STAT3 binding, anti-His fluorescence; calls only; actives 0.2% (n = 17,000); AID 624138;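 active means compounds whose four printed spots each show fluorescence over background unusually high for their array block, chance value under 7%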
Target sequence (P40763 whole entry, looked up): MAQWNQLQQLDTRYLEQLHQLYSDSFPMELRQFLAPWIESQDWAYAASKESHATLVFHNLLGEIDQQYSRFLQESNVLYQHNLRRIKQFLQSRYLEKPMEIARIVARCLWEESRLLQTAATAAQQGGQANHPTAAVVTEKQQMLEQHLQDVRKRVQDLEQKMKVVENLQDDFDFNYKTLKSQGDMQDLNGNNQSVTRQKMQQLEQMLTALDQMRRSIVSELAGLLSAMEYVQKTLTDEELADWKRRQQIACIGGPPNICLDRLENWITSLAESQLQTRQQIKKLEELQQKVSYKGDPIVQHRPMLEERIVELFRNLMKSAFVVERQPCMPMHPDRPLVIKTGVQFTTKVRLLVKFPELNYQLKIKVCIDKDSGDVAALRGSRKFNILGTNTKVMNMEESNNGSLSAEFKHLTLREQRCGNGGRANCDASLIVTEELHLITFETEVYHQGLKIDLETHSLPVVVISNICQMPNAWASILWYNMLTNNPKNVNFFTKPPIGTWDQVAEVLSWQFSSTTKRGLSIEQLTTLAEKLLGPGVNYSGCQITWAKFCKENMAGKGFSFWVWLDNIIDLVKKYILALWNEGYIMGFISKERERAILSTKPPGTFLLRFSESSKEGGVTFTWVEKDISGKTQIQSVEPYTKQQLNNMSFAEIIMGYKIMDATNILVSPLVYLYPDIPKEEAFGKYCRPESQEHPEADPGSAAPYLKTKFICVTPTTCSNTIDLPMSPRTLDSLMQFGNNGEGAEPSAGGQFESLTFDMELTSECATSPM
p53 mut binder: binds human mutant p53 on microarray | small molecule microarray binding, anti-GST fluorescence | calls only | actives 0.4% (n = 17,000) | AID 624136;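 active means compounds whose four printed spots each glow above background more than chance allows, each with a p-value under 7%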
Active calls of the source: *; i = inactive; nt = not tested or not shown; + = active, no number. An excerpt weighted towards active compounds, which were near 2.6% of everything screened.

SMILES	mut p53 react	c-Myc SMM	NFkB SMM	STAT3 SMM	p53 mut binder
Cc1ccc2nc(-c3ccc(C)c(NC(=O)COc4ccc([N+](=O)[O-])cc4)c3)oc2c1	90.7*	nt	nt	nt	nt
Cc1cc(OCC(=O)Nc2cccc(-c3nc4ccccc4o3)c2C)cc(C)c1Cl	-3.8	nt	nt	nt	nt
Cc1ccc2c(c1)c1c(n2CC(O)CO)C(=O)CCC1 (configuration not stated)	-12.0	i	i	i	i
O=C(Cn1nnc2sc3c(c2c1=O)CCCC3)NCc1ccco1	3.6	+	i	i	i
CC(C)NCc1ccccc1OCC(N)=O	0.7	i	i	i	i
Cc1ccc2nc(-c3cccc(Br)c3)cc(C(=O)NCc3cccnc3)c2c1	57.5*	nt	nt	nt	nt
CC(C)NC(=O)Nc1ccc2c(c1)C(=O)N([C@@H](C)CO)C[C@@H](C)[C@@H](CN(C)S(=O)(=O)c1ccccc1)OCCCC[C@@H](C)O2	5.4	+	i	+	i
O=C(CSc1nc2ccccc2s1)Nc1ccc(Cl)c(C(F)(F)F)c1	-1.0	nt	nt	nt	nt
Fc1cccc(/C=N/N=C/c2cccc(F)c2)c1	88.0*	i	i	i	i
COc1ccccc1C(=O)Nc1ccc2c(c1)nc(CCNC(C)=O)n2C	131.4*	nt	nt	nt	nt
C=CC[C@]1(C(=O)NCCCOC)COC(c2ccc(OCCCO)cc2)=N1	nt	+	+	i	i
COc1ccc(-c2nc3cc(C(C)C)ccc3o2)cc1NC(=O)COc1ccc(C)cc1	63.7*	nt	nt	nt	nt
Cc1noc(C)c1S(=O)(=O)N(C)C[C@@H]1OCCCC[C@H](C)Oc2ccc(NC(=O)NC(C)C)cc2C(=O)N([C@@H](C)CO)C[C@H]1C	-6.2	i	i	i	i
Cc1ccn2cc(-c3cccc(NS(=O)(=O)c4cccc([N+](=O)[O-])c4)c3)nc2c1	169.7*	nt	nt	nt	nt
Cn1c2ccccc2c2nnc(SCCN3CCCCC3)nc21	5.2	+	i	i	i
Cc1ccnc(SCC(=O)Nc2cccc(Cl)c2)n1	-0.5	nt	nt	nt	nt
CC(C)NC(=O)N(C)C[C@H]1OCCCC[C@@H](C)Oc2ccc(NC(=O)Nc3ccc(F)cc3)cc2C(=O)N([C@H](C)CO)C[C@@H]1C	-3.8	i	i	i	i
COC(=O)[C@]1(Cc2ccccc2)N=C(c2ccc(OCCCO)cc2)O[C@@H]1c1ccccc1N=[N+]=[N-]	nt	i	+	i	+
COc1ccc(-c2nc3ccccc3o2)cc1NC(=O)COc1ccc(C(C)C)cc1	42.2	i	i	i	i
CCc1ccc(OCC(=O)Nc2ccccc2C#N)cc1	64.3*	nt	nt	nt	nt
CC(=O)Nc1ccc(-c2nnc(SCC(=O)Nc3ccc(Cl)cc3Cl)n2C)cc1	5.6	nt	nt	nt	nt
Cc1ccc(NC(=O)CN(c2cccc(F)c2)S(C)(=O)=O)cc1Cl	0.0	nt	nt	nt	nt
Cc1ccc(C(=O)CC(C(=O)O)n2ccc(C)n2)cc1 (configuration not stated)	-8.2	+	+	i	i
CS(=O)(=O)N(CC(=O)O)c1ccc(Cl)cc1	-9.8	nt	nt	nt	nt
COc1ccc(S(=O)(=O)Nc2cccc(N(C)S(C)(=O)=O)c2)cc1OC	-8.8	nt	nt	nt	nt
SMILES	mut p53 react	c-Myc SMM	NFkB SMM	STAT3 SMM	p53 mut binder
[N-]=[N+]=NCc1ccccc1C[C@@]1(C(=O)N2CCOCC2)N=C(c2ccc(OCCCO)cc2)O[C@@H]1c1ccccc1	nt	i	i	i	i
Nc1nc(SCC(=O)c2ccc(-c3ccccc3)cc2)n[nH]1	34.4	i	i	i	i
C[C@H](CO)N1C[C@H](C)[C@@H](CN(C)S(=O)(=O)c2ccc(F)cc2)OCCCC[C@H](C)Oc2ccc(NC(=O)Nc3ccc(C(F)(F)F)cc3)cc2C1=O	nt	i	+	i	i
Cc1ccc2nc(-c3ccc(NC(=O)CSc4nnc(C)s4)cc3)sc2c1	-63.5	nt	nt	nt	nt
c1ccc2c(c1)[nH]c1nc(SCCN3CCCCC3)nnc12	9.2	+	i	i	i
CCn1c(SCC(=O)Nc2cccc(OC)c2)nc2scc(-c3ccccc3)c2c1=O	-16.0	i	i	i	i
CCn1cc(CNC(=O)c2cc(-c3cccnc3)nc3ccc(Br)cc23)c(C)n1	-0.2	nt	nt	nt	nt
O=S(=O)(Nc1ncccn1)c1ccc(NC(=S)Nc2ccc3c(c2)CCC3)cc1	19.1	nt	nt	nt	nt
c1cnc(SCCCCOc2ccc3c(c2)CCC3)nc1	70.9*	nt	nt	nt	nt
CCOc1ccc(NC(=O)CSc2ncccn2)cc1	54.2*	nt	nt	nt	nt
CS(=O)(=O)N(CC(=O)Nc1ccc(C(F)(F)F)cc1)c1ccc(Oc2ccccc2)cc1	-0.3	nt	nt	nt	nt

High-throughput results as filed in PubChem BioAssay.
